Experimental data from PubChem BioAssay AID778 (Sanford-Burnham Center for Chemical Genomics, 2007).
The campaign covered roughly 96,000 compounds. About 20,000 (21%) were called active.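 How the source made its calls: active means CYP2C19 inhibition above a set limit at 5 µM in the primary screen (cut at about 50% in these data); inactive means the rest.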 These entries were drawn from the full list.

biological target: Cytochrome P450 2C19 (Homo sapiens) (UniProt P33261); assay: blockers of cytochrome P450 2C19 activity – biochemical, luminescence, ADME assay, primary screen (AID 778); details: CYP2C19 Supersomes, luciferin-H EGE luminescence, 30 min; at 5 µM; stronger effect = higher value;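 further: plate controls were negative control wells for no effect and 2.5 mM tranylcypromine positive control for full effect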
Sequence (P33261 whole entry, looked up): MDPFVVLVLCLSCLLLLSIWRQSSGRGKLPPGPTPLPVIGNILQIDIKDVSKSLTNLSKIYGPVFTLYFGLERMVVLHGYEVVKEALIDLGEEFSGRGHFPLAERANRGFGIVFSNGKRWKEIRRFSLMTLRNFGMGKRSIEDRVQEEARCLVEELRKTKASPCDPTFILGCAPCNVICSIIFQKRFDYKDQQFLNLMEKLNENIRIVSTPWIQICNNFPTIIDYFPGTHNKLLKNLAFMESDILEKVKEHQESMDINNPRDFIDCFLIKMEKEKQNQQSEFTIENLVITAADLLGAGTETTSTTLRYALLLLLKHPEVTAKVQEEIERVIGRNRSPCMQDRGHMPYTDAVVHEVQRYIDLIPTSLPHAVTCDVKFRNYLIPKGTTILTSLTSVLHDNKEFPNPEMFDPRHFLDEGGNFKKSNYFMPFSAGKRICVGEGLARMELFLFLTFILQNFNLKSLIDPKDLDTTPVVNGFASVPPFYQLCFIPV

inhibition, active:
O=C(Cc1ncc(C(F)(F)F)cc1Cl)Nc1cccc(Br)c1 55.7%, FC(F)(F)c1cccc(NC(=S)Nc2cccc(Cl)c2)c1 74.9%, CCCn1c(C)cc(C(=O)COC(=O)c2c(C)nn(-c3ccccc3)c2C)c1C 88.6%, O=C(C(NS(=O)(=O)c1cccc2nsnc12)c1ccccc1)N1CCN(c2ccccc2)CC1 (centres undefined) 86.3%, O=c1c2ccccc2oc2nc(C3CCCCC3)n(Cc3ccco3)c(=O)c12 50.7%, CCN(CCCNC(=O)C1CCN(S(=O)(=O)c2cnc[nH]2)CC1)c1ccccc1 70.9%, O=Cc1c(N2CCN(c3cccc(Cl)c3)CC2)nc2ccccn2c1=O 99.4%, CN(C)Cc1c(O)ccc2occ(C(O)c3ccccc3)c12 (centres undefined) 70.5%, CCCn1c(SCC(=O)N2CCc3ccccc32)nnc1-c1ccncc1 83.8%, CCOc1ccccc1NC(=O)CCc1ccc(C)o1 90.7%, Cc1noc(C)c1COC(=O)c1cc2ccccc2cc1O 89.3%, N#CC1=C(N)OC2=C(C(=O)CCC2)C1C1CC=CCC1 (centres undefined) 61.1%, CCC1=C(C(=O)OC)C(c2cc(OC)ccc2OC)C(C#N)=C(N)O1 (centres undefined) 54.8%, COc1ccc(C(=O)NC(=S)Nc2ccccc2N2CCN(S(C)(=O)=O)CC2)cc1OC 75.2%, COc1ccc(COC(=O)c2n[nH]c3ccccc23)cc1F 57.1%, OCCN(Cc1ccccc1)Cc1ccc(Cl)cc1 100%, Cc1cccc(NC(=O)CN2CCCN(S(=O)(=O)c3ccc(Br)s3)CC2)c1 67.4%, Cn1cccc1Cc1nnc(SCC(=O)NCc2ccc3c(c2)OCO3)n1CCc1ccccc1 88.3%

inhibition, inactive:
O=C(NCc1ccccn1)c1cc2ccccc2oc1=O 1.3%, C=C(C)Cn1c(N2CCCC2)nc2c1c(=O)[nH]c(=O)n2C -8.1%, Cc1cc(=O)oc2cc(OC(C)C(=O)Nc3ccc(N4CCOCC4)cc3)ccc12 (centres undefined) 27.5%, O=C1CN(c2nc(-c3ccccc3)c3cc(Br)ccc3n2)c2ccccc2N1 -14.1%, COCC(=O)Nc1ccc(Br)cc1 13%, CCCC(=O)Nc1ccc(Cl)c(NC(=O)c2ccc(Br)o2)c1 12.5%, O=C(CCCN1C(=O)c2ccccc2C1=O)Oc1ccc(Cl)cc1 14.2%, O=C(O)C1OC(C(=O)O)C2C1C(F)(F)C2(F)F (centres undefined) -0.7%, COc1ccc(CN2CC(C(=O)NCCN3CCN(c4ccccc4F)CC3)CC2=O)cc1 (centres undefined) -6.5%, COc1ccc(Nc2nc(=O)[nH]nc2C)cc1 5%, Oc1ccc(CNc2ccccc2O)cc1 22%, O=C1CCCc2c1nc(-c1cccc(Cl)c1)n2O -3.8%, CC1CCCC(C)N1CCCNC(=O)c1cc2c(=O)n(C)c3ccccc3c2n1C (centres undefined) -9.2%, CCCCOC(=O)CNc1nnc(SCC(=O)OCC)[nH]c1=O -15.4%, CCOC(=O)C1C(=O)C=C(c2ccc(OC)cc2)CC1c1ccco1 (centres undefined) 28.1%, CCCOc1ccc(NC(=O)C2CCCNC2=O)cc1 (centres undefined) 3.9%, C=CCNC(=O)CSc1nc2sc(C)c(C)c2c(=O)[nH]1 14.3%, COc1ccc(C2=Nc3cc(C)ccc3OC2)cc1 13%, CCN1C(=O)C(CC(=O)Nc2cc(C)ccc2C)SC1=Nc1ccc(S(N)(=O)=O)cc1 (centres undefined) 17.6%, COc1ccc(CNc2ccc3c(c2)CCC3)cc1OC 49.8%, Cc1cc(N/C=C\C(=O)c2ccc(Cl)c(Cl)c2)no1 40.4%, Cc1ccc(-c2nn(C(C)(C)C)c3ncnc(N)c23)cc1 38.5%, Cc1cc(C)n(-c2cc(Oc3ccccc3)ncn2)n1 15.9%, CCOc1ccc(CNC(=O)C2CC(=O)N(C3CCCC3)C2)cc1OC (centres undefined) -8%, COc1ccc2[nH]c(=O)c(-c3noc(-c4ccc(F)cc4)n3)cc2c1 -20.6%, O=C(N/N=C/c1ccc(O)cc1)/C(=C/c1ccc([N+](=O)[O-])cc1)NC(=O)c1ccccc1 7.9%, O=C(Nc1ccc2c(c1)OCCO2)C1CCCN(c2ncccn2)C1 (centres undefined) 1.1%, COc1ccc(C)cc1N(C)C(=O)c1coc(=O)c2ccccc12 15.5%, CCOc1c(OC)cc(C2C(C#N)=C(N)Oc3n[nH]c(-c4ccncc4)c32)cc1OC (centres undefined) -7%, Cc1cc(NC(=O)CCC(=O)N(c2ccccc2)C(C(=O)NC2CCCC2)c2ccncc2)no1 (centres undefined) 46.5%, CC12CCC(C(=O)N3CCN(c4ncccn4)CC3)(c3nc4ccccc4nc31)C2(C)C (centres undefined) 31.7%, Cc1csc2ncc(C(=O)N(Cc3ccccc3)c3ccccn3)c(=O)n12 0.8%, O=C(Cn1nnc2ccccc2c1=O)Nc1cc(C(F)(F)F)ccc1N1CCOCC1 31%, Cc1ccc(-c2nnc(-c3ccc(NC(=O)c4cccs4)cc3)o2)cc1 22.1%, O=C(c1ccco1)N1CCN(C(=O)C2CC(c3ccc(F)cc3)=NO2)CC1 (centres undefined) 5.3%, CCOc1ccc(NC(=O)Nc2ccc(N(C)C(C)=O)cc2)cc1 -7.4%, Cc1nn(C)cc1/C=C1\CCC/C(=C\c2cn(C)nc2C)C1=O 16.5%, CC1CCC(NS(=O)(=O)c2ccc3c(c2)n(C)c(=O)c(=O)n3C)CC1 (centres undefined) 8.2%, COc1ccc(Oc2coc3cc(OC(=O)c4cncc(Br)c4)ccc3c2=O)cc1 -9.2%, CC12CCC(C(=O)N(CCC#N)CCC#N)(CC1=O)C2(C)C (centres undefined) -14%, CCCSc1nc2c(c(=O)[nH]c(=O)n2C)n1CCc1ccccc1 26%, CCOc1c2ccc(C(=O)NCc3ccc(OC(F)(F)F)cc3)cc2nn1C 13.9%, CCOC(=O)c1cnc(SCC(=O)Nc2cccc(OC)c2)nc1N -12.1%, COc1ccc(S(=O)(=O)NC(CC(=O)NCc2ccccc2OC)c2ccco2)cc1 (centres undefined) 38.2%, CCOC(=O)CSc1nnc(NC(=O)c2cccc(S(=O)(=O)N3CCCC3)c2)s1 2.1%, CCCCc1c(O)nc2n(c1=O)CCS2 -19.9%, O=C(C1CCC1)N1CCc2cc(S(=O)(=O)NCc3cccnc3)ccc21 10%, Cc1onc(-c2ccccc2)c1C(=O)N1CCOCC1 1.4%, O=C(O)CCN=C1CCc2ccccc2N1 0.2%, CSCCC(Nc1nc2ccccc2s1)C(=O)O (centres undefined) 12.6%, O=C(Nc1ccccc1[N+](=O)[O-])C1C(c2ccccc2)=C1c1ccccc1 18.5%, CCn1c(SCC(=O)c2ccc3ccccc3c2)nnc1-c1cccs1 15.7%, COc1nc(-c2ccc(Cl)cc2)ccc1-c1noc(-c2cccs2)n1 7%, Cc1ccc(C(=O)CS(C)(=O)=O)cc1 1%, COC(=O)c1ccc(C(=O)OC)c(NC(=S)N2CCCCC2)c1 16.7%, CCN(CC)c1ccc(/C=N/Nc2nc(C)cc(=O)[nH]2)cc1 7.4%, CNC(=O)c1ccc2nc(NC(C)=O)sc2c1 2.4%, COc1ccc(C(=O)Nc2ccc(S(=O)(=O)Nc3onc(C)c3C)cc2)cc1OC 15.5%, COc1ccccc1OCCC(=O)OCC(=O)NC(=O)NC(C)(C)C 14.2%, CC(C)(C)NC(=O)NC(=O)COC(=O)CCC1CCCCC1 -4.7%, CCNc1nc(N)nc(-c2cc(Cl)ccc2OC)n1 24.4%, CCCC(=O)N=c1sc2cccc(F)c2n1C 44.7%, N#C/C(=C1/CCCN1)c1ccccn1 -7.3%, Cc1ccc(-c2c3c(=O)n(C)c(=O)n(C)c3cn2-n2cnnc2)cc1 -18.4%, CCCCNC(=O)C1CCCN(S(=O)(=O)c2ccc(S(=O)(=O)NCC(C)C)cc2)C1 (centres undefined) 6.5%, CC12COC3(C(=O)Nc4ccc(Cl)cn4)CC1CCC32C (centres undefined) 16.5%, CCCn1c(SCC(=O)c2ccc3c(c2)OCCO3)nnc1C(C)C 16.5%, CC(C)NC(=O)CCCn1c(=S)[nH]c2cc3c(cc2c1=O)OCO3 -9.6%, O=C(CNC(=O)c1ccccc1)NCC(=O)OCc1ccc(Cl)cc1 7.3%, Cc1ccc(SCC(=O)Nc2ncc(C)s2)cc1 49.5%, CC(C)Cc1oc(C(=O)O)cc1CN 4.2%, CO/N=C/c1ccc(N2CCN(C(=O)c3cccc(Cl)c3)CC2)c([N+](=O)[O-])c1 33.8%, Cc1ccccc1N/N=C/c1ccc(N2CCOCC2)cc1 23.7%, NS(=O)(=O)c1cccnc1Nc1cccc(Cl)c1 40.5%, CCCC(=O)Nc1c(O)c2ccccc2[nH]c1=O -8.7%, CCCCN1C(=O)CC(N2CCOCC2)C1=O (centres undefined) -0.3%, CCC(CC)C(=O)N1CC(=O)Nc2ccc(Br)cc2C1c1ccccc1 (centres undefined) 47.6%, O=C(Nc1nccs1)c1cc(S(=O)(=O)N2CCOCC2)c(Cl)cc1Cl 12.5%, Cc1nc2ccc(C(=O)O)cc2[nH]1 -2.4%, CCn1c(/C=C/c2ccc([N+](=O)[O-])o2)nc2ccccc2c1=O -3.3%, CC(=O)c1cccc(NC(=O)N2CCCC2C(=O)NCCc2ccccc2)c1 (centres undefined) 30.9%
